Screening data from PubChem BioAssay.
Compounds with a hit are over-represented: about 3.7% of the library has one in this group of screens.
Bead autofluor – flagged as autofluorescent in microsphere protease counterscreen. compound autofluorescence counterscreen, microsphere flow cytometry; active compounds read high. fluorescence intensity (no concentration beside the values). actives 3.1% (n = 360,000); in the data active = fluorescence intensity above about 16000; inconclusive = no clear call, values can overlap the other calls
BoNT-F LC inh – blocks Botulinum neurotoxin F light chain protease; Multiplex microsphere protease cleavage assay, flow cytometry; inhibition, % at 10 µM; actives 0.22% (n = 360,000); in the data active = inhibition above about 35%, passing the limit was not always enough; inconclusive = no clear call, values can overlap the other calls; note: plate controls were buffer without enzyme for full effect and enzyme alone for no effect
MazF activator – increases E. coli MazEF RNase cleavage of RNA. AID 504720. actives 0.32% (n = 350,000). activation, % at 20 µM. FAM/BHQ RNA-DNA oligo cleavage fluorescence, 5 h; in the data active = activation above about 50%
Target sequence (P0AE70 whole entry, looked up): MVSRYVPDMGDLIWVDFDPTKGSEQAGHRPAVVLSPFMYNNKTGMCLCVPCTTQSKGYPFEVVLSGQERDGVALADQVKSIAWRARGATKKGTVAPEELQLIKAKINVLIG
BoNT A protease – blocks Botulinum neurotoxin A light chain protease | actives 0.17% (n = 360,000) | multiplex microsphere protease substrate cleavage, flow cytometry | inhibition, % at 10 µM | AID 588499; note: plate controls were buffer without enzyme for full effect and enzyme alone for no effect
Anthrax LF prot – anthrax lethal factor protease inhibition. P15917. multiplex microsphere protease cleavage assay, LF. inhibition, % at 10 µM. actives 0.12% (n = 360,000). AID 588501; note: plate controls were buffer without enzyme for full effect and enzyme alone for no effect
Active calls of the source: *; ? = inconclusive; . = no result given. Cut-off read from the data, not from the text of the source, unless noted: active = inhibition above about 30%; inconclusive = no clear call, values can overlap the other calls; inactive = below that.

SMILES	Bead autofluor	BoNT-F LC inh	MazF activator	BoNT A protease	Anthrax LF prot
O=C1N=C(N2CCOCC2)S/C1=C/c1ccc(-c2ccccc2Cl)o1	4376	3.0	107.1*	0.1	-8.4
COC(=O)c1ccccc1Sc1c(/C=N/OC(=O)c2ccccc2)c(C(F)(F)F)nn1C	3305	-11.2	5.3	-0.8	-4.9
c1ccc2oc(-c3ccc(Nc4nc(N5CCOCC5)nc(N5CCOCC5)n4)cc3)nc2c1	3503	4.2	-46.4	0.1	0.0
COC(=O)Cn1c(=O)c2c(nc3n2CCCN3CCc2ccccc2)n(C)c1=O	4230	?	2.7	0.1	3.2
COc1ccc2c(c1)c1nc3ccccc3nc1n2Cc1ccc(OC)c(OC)c1	2839	-0.5	115.7*	10.9	4.6
CC(C)CNC(=O)C1(C)CCCN1C(=O)C(C)(C)Oc1ccc(Cl)cc1 (stereo not given)	3554	7.6	.	0.5	-1.6
Nn1c(=O)c2ccccc2n2c(SCc3ccccc3)nnc12	3009	-1.2	4.8	-0.5	0.8
O=C(O)CCC(=O)Nc1ccccc1C(=O)NC1CCCCC1	2663	-10.5	-4.4	0.1	-1.4
C[C@@H]1CNC(=O)c2c(C(=O)Nc3ccc(CNC(=O)OC(C)(C)C)cc3)ncn21	3464	-4.1	12.0	-0.2	-5.1
O=C(CC1Nc2ccccc2NC1=O)Nc1cc(Cl)cc(Cl)c1 (stereo not given)	22648*	-7.9	-1.1	-6.5	0.3
CCN(CC)C(=O)Cn1cc(C=C2C(=O)N(C)C(=O)N(C)C2=O)c2ccccc21	3807	-10.0	-25.1	-1.6	-7.4
CCCCCCCCCCCC(=O)c1c(O)cccc1O	5763	-5.9	-13.9	0.6	-3.3
Cc1nn(-c2ccccc2)c2c1C1(C(=O)N3c4c(cccc41)C(C)CC3(C)C)C(C#N)=C(N)O2 (stereo not given)	22394*	0.0	-2.0	2.2	-1.3
O[C@H]1CN(Cc2cccs2)[C@@H](c2ccccc2)C[C@@H]1n1cc(C2CC2)nn1	4069	2.3	-12.7	-0.2	-5.9
CCCn1c(=S)[nH]c2cc(C(=O)N3CCN(C(=O)OCC)CC3)ccc2c1=O	5189	0.4	3.5	0.8	0.2
CCOC(=O)Cc1cnc(NC(=O)CSc2nc(C(C)C)cc(=O)[nH]2)s1	5230	4.1	10.4	-1.0	-1.0
O=[N+]([O-])c1ccc(NN=Cc2cccc3ccccc23)nc1	4084	-3.7	122.9*	1.8	2.4
CC1CCN(CC(=O)N2CC(=O)Nc3ccccc32)CC1	22135*	-1.1	-2.1	?	1.1
COc1cc(C(C)=O)ccc1Oc1ncnc2c1cnn2-c1ccccc1	6911	-2.5	60.2*	-0.6	-0.1
C[C@H]1CN([C@@H](C)CO)C(=O)CCCn2nncc2CO[C@H]1CN(C)S(=O)(=O)c1ccc(C#N)cc1	3620	3.3	8.0	-0.1	1.5
O=C(c1ccccc1Cl)N1CCN(c2ccccn2)CC1	3893	3.7	-1.9	-0.7	-3.3
C=C(C)c1cccc(C(C)(C)NC(=O)NCc2ccc(OC)c(OC)c2)c1	23352*	-1.9	7.1	0.1	-3.9
COc1ccc(N2CCN(C(=O)CCNC(=O)Cn3ccc4ccccc4c3=O)CC2)cc1	4689	-0.6	9.2	0.3	-1.2
CCOC(=O)c1ccc(NC(=O)CSc2nnnn2CCCO)cc1	22895*	-3.1	2.1	-0.9	-0.7
Cc1nn(CCc2n[nH]c(=S)n2C2CCCCC2)c(C)c1Br	26154*	-7.0	-2.7	-9.4	-2.8
SMILES	Bead autofluor	BoNT-F LC inh	MazF activator	BoNT A protease	Anthrax LF prot
COc1ccc(OCC(=O)c2c[nH]c3ccccc23)cc1	4821	-11.6	3.3	-1.7	2.9
Nc1nnc(SCc2ccc(F)cc2)n1-c1ccccc1	21997*	-6.6	-5.0	-7.7	1.0
CC(C)CCNC(=S)NC1CCCC1	20284*	4.6	-2.9	3.5	-3.2
CCC(CO)Nc1ccc([N+](=O)[O-])c2cccnc12 (stereo not given)	22808*	-4.7	4.9	-2.0	0.2
Cc1ccc(CN2CCSc3ccc(C(=O)N4CCN(c5ncccn5)CC4)cc32)cc1	22029*	0.7	-6.9	0.6	2.1
Cc1ccc(CCNC(=O)CCSCc2ccc(Cl)cc2)cc1	2213	-6.6	-5.2	-0.4	-3.2
CC(=O)NN(O)C1N(C)C(=O)N(Cc2ccccc2)C1(C)C (stereo not given)	5648	-4.8	2.0	0.0	4.8
COc1ccc(C(=O)N(Cc2ccccc2)Cc2cc3cc4c(cc3[nH]c2=O)OCCO4)cc1	22249*	-4.9	5.5	-5.7	0.9
O=C(Nc1ncc2c(n1)-c1ccccc1CC2)c1ccc(Cl)cc1	22185*	3.0	0.1	1.6	1.9
O=C(c1cccc(S(=O)(=O)N2CCc3ccccc32)c1)N1CCOCC1	2776	-2.5	7.3	0.0	0.6
Cc1cccc(NC(=S)N/N=C/c2cccc([N+](=O)[O-])c2)c1	4615	-0.3	58.0*	0.2	-1.7
Cc1ccc(Cc2c(-c3ccc(C#N)cc3)nc3ccc(Cl)cn23)cc1	8885	4.9	.	7.0	16.2
O=C(COC(=O)CN1C(=O)COc2ccccc21)NCc1ccc(F)cc1	?	-13.6	1.6	-2.8	-0.7
Cc1ccc(-c2nnc3c4ccccc4c(C)nn23)cc1S(=O)(=O)N1CCN(C)CC1	20956*	1.7	6.9	?	-6.2
CCOC(=O)N1CCN(C(=O)/C(=C/c2cccc3ccccc23)NC(=O)c2ccc(OC)cc2)CC1	24028*	-5.4	12.4	-2.1	-1.8
COc1ccc(/C=N/N2CCN(c3ccccc3OC)CC2)cc1Br	2971	?	2.7	1.3	24.2
CC(C)CCNC(=O)C(=O)NC1CCCC1	2228	-0.3	1.2	0.5	-1.0
CC(=O)c1cccc(NC(=O)CN(c2ccccc2)S(C)(=O)=O)c1	4559	-2.6	4.2	0.8	0.6
CC(NCc1ccc(Cl)cc1Cl)C(O)c1ccccc1 (stereo not given)	7170	-2.4	2.2	-0.2	-1.1
COc1ccc(N=C2SC(CC(=O)Nc3ccc(OC)cc3OC)C(=O)N2C)cc1 (stereo not given)	20859*	4.7	-1.6	3.2	-2.5
COc1cc2c(cc1OC)/C(=C/C(=O)c1ccc([N+](=O)[O-])c(C)c1)NCC2	4360	-38.3	74.0*	2.0	-6.8
Cc1ccc(N=Nc2c(C)[nH]n(C(N)=S)c2=O)cc1C	2082	0.1	1.9	2.2	-0.2
CCOC(=O)c1c(-c2cccs2)csc1NC(=O)CN(CC)CC	22950*	-0.6	-8.4	-1.5	-6.4
CN(C)S(=O)(=O)c1cccc(NC(=S)Nc2ccc(Cl)cc2Cl)c1	.	.	0.8	.	.
Cc1ccc(O)c(C(=O)c2cc(C#N)c3nc4ccccc4n3c2)c1	4214	-5.0	90.2*	-0.7	-1.5
Cc1ccc(CCC(=O)Nc2nccs2)o1	10135	-1.7	-0.5	0.9	2.1
COc1cccc(C(=O)N2CCN(Cc3cccc(F)c3)CC2)c1	23288*	-2.4	-2.4	-1.1	0.3
CCOc1cc(C2C(C#N)=C(N)OC(C)=C2C(C)=O)c(Br)c(Br)c1OC(C)C (stereo not given)	21864*	3.9	-8.8	3.0	0.2
CCS(=O)(=O)N1N=C(c2cccc(NS(C)(=O)=O)c2)CC1c1ccc(C)cc1 (stereo not given)	21472*	-1.1	66.9*	26.4	16.9
